Measles CPE: protection of cells from measles virus; Measles virus-infected cells, CPE protection, absorbance; hit rate 1.5% among 140,000; AID 841; protection (pct of control), % at 4 µM; in the data active means protection mostly above about 24%, no sharp cut-off; inactive means mostly below about 26%
CYP2C9 act: activators of human CYP2C9 | P11712 | recombinant CYP2C9, luciferin-H conversion, luminescence; stronger effect = higher value; factor 1 = untreated enzyme, 0 = blocked | activation factor at 5 µM | hit rate 1.4% among 96,000 | AID 1024;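 active means activation factor of 2 or more for CYP2C9 at a 5 µM dose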;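 further: 0 = sulfaphenazole-blocked wells and 1 = vehicle-only wells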
CYP2C19 inhib: inhibitors of human CYP2C19. P33261. inhibition, % at 5 µM. CYP2C19 Supersomes, luciferin-H EGE luminescence, 30 min. hit rate 21% among 96,000;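 active means CYP2C19 inhibition above a set limit at 5 µM in the primary screen, cut at about 50% in these data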;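 further: plate controls were negative control wells for no effect and 2.5 mM tranylcypromine positive control for full effect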
Target sequence (P33261 whole entry, looked up): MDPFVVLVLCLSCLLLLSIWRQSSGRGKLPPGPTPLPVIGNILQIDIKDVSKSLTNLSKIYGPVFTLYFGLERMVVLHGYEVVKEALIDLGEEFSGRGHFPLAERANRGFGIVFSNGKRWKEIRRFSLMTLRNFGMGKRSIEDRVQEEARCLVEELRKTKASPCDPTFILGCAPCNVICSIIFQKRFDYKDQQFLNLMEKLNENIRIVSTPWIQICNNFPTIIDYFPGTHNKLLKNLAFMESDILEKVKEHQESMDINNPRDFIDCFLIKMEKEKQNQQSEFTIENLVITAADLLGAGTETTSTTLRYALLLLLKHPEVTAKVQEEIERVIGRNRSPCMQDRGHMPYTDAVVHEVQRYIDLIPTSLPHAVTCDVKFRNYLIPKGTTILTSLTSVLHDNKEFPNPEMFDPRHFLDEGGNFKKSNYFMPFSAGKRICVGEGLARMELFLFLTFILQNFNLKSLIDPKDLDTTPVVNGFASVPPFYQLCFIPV
CYP2C9 inhib: human CYP2C9 inhibition | P11712 | CYP2C9 Supersomes, luciferin-H conversion, luminescence | inhibition, % at 5 µM | hit rate 20% among 96,000;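 active means blocking of liver enzyme CYP2C9 beyond about 50% at 5 µM, limit read from the data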
CYP2C19 activ: activators of human cytochrome P450 2C19. P33261. recombinant CYP2C19, luciferin-H EGE luminescence; stronger effect = higher value; 0 = fully inhibited enzyme, 1 = untreated enzyme. activation factor at 5 µM. 96,000 tested, under 10 active;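 active means activation factor of at least 2 at 5 µM in the primary screen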;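 further: 0 = wells with 2.5 mM tranylcypromine and 1 = vehicle-only wells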
* hit, by the source's call; / = no result given. An excerpt weighted towards active compounds, which were near 22% of everything screened.

SMILES	Measles CPE	CYP2C9 act	CYP2C19 inhib	CYP2C9 inhib	CYP2C19 activ
Cc1ccc(/C=N/NS(=O)(=O)c2ccccc2)o1	11	/	/	/	/
CCOc1ccccc1NC(=O)c1cccc(NC(=O)CC(c2ccccc2)c2ccccc2)c1	3	0.5	71*	51*	0.3
COC(=O)c1ccc(OCC(=O)c2ccccc2OC)cc1	5	0.6	90*	45	0.1
CC(=O)c1ccc2c3c(ccc(O)c13)CC2	21	2.4*	32	-142	0.7
COc1cccc(N(CC(=O)O)S(=O)(=O)c2ccccc2)c1	8	1.1	-21	-10	1.2
CC(C)(CN=C1NS(=O)(=O)c2ccccc21)CNC(=O)CN1C(=O)c2ccccc2C1=O	7	0.5	22	46	0.8
CCOC(=O)c1c(NC(=O)C2COc3ccccc3O2)sc(C(C)=O)c1C (centres undefined)	37	0.5	22	46	0.8
N#CCn1c(C2CCCCC2)nc2ccccc2c1=O	5	0.3	70*	65*	0.3
Clc1ccccc1OCCn1cnc2ccccc21	5	0.3	80*	69*	0.2
COc1ccccc1NC(=O)CN(c1ccc(C23CC4CC(CC(C4)C2)C3)cc1)S(C)(=O)=O	4	0.4	3	64*	1
COc1ccc(C(NC(=O)CNC(C)=O)C(=O)Nc2ccc3c(c2)OCCO3)cc1 (centres undefined)	17	0.9	16	5	0.8
O=C(CN1C2CCCC1CC(NC(=O)c1ccco1)C2)Nc1ccccc1 (centres undefined)	5	0.1	87*	95*	0.1
Clc1ccc(Cl)c(-c2ccc(/C=N/c3ncn[nH]3)o2)c1	2	2.9*	4	-187	1
O=C(NCCO)c1ccccc1O	26*	1.1	-3	-10	1
CC(C)n1c(SCc2ccccc2F)nc2c1c(=O)n(C)c(=O)n2C	6	0.3	60*	74*	0.4
O=C(Nc1ccc2c(c1)OCO2)c1nn(-c2ccccc2)c(=O)c2ccccc12	29	0.8	3	16	1
CCOc1ccc(NC(=O)C2CC(=O)N(C)C(=Nc3ccc4c(c3)OCO4)S2)cc1 (centres undefined)	9	1.2	-12	-20	1.1
Cc1ccc(NCC(=O)N/N=C/c2cc3ccccc3nc2Cl)cc1	8	0.5	30	54*	0.7
CC(=O)C1=C(C)NC(SCC(=O)c2ccc(-c3ccccc3)cc2)=C(C#N)C1c1cccnc1 (centres undefined)	3	0.1	96*	86*	0
CC(C)(C)c1ccc(C(=O)NCCCN2CCN(CCCNC(=O)c3ccc(C(C)(C)C)cc3)CC2)cc1	11	/	/	/	/
CCOC(=O)CNC(=O)c1ccc(C#CC2(O)CCCCC2)cc1	18	/	/	/	/
COCCOC(=O)c1c(NC(=O)CN2CCCc3ccccc32)sc(C(N)=O)c1C	1	/	/	/	/
CCOC(=O)c1[nH]c2ccc(OC)cc2c1NC(=O)CN1CCc2ccccc2C1	19	0.2	77*	81*	0.2
Cc1ncc(CCl)c2c1OC(C)(C)OC2	2	/	/	/	/
CC(C(=O)NC1CCCC1)N(Cc1ccco1)C(=O)c1snc(C(=O)NC2CCCC2)c1N (centres undefined)	9	0.6	23	44	0.8
SMILES	Measles CPE	CYP2C9 act	CYP2C19 inhib	CYP2C9 inhib	CYP2C19 activ
O=S(=O)(c1cccc(C(F)(F)F)c1)N1CCC(O)(c2cccnc2)CC1	/	1.1	88*	-8	0.1
CCOC(=O)Cc1cnc(NC(=O)NC(C(=O)OCC)(c2ccccc2)C(F)(F)F)s1 (centres undefined)	4	0.7	53*	33	0.5
O=C(C1CCC1)N1CCc2cc(S(=O)(=O)NCC3COc4ccccc4O3)ccc21 (centres undefined)	8	0.8	17	25	0.8
COc1nc(C)ccc1-c1noc(-c2ccncc2)n1	3	/	/	/	/
CCc1ccc(NC(=O)C(NS(=O)(=O)c2cccc3nsnc23)c2ccccc2)cc1 (centres undefined)	11	/	/	/	/
COc1cc(CN(C)CC(=O)c2[nH]c(C)c(C(C)=O)c2C)ccc1OC(F)F	6	0.3	73*	70*	0.3
N#CC1=C(N)N=C(SCc2cccc3ccccc23)C(C(N)=O)C12CCCCC2 (centres undefined)	5	0.3	72*	74*	0.3
CC1(NC(=O)c2cc(S(=O)(=O)N3CCCCC3)ccc2Cl)CCS(=O)(=O)C1 (centres undefined)	2	0.9	6	12	0.9
Cc1ccc2c(c1)C(c1ccccc1)N(C(=O)c1ccc(Br)o1)CC(=O)N2 (centres undefined)	5	0.3	42	74*	0.6
O=C(OCC(=O)N1CCN(C(=O)c2ccco2)CC1)c1sc2ccccc2c1Cl	5	0.9	23	15	0.8
COC(=O)[C@H](CCSC)NC(=O)NC1CCN(Cc2ccccc2)CC1	4	1.1	-23	-8	1.2
CCOc1cc(/C=C2/C(=N)N3OC(C)=CC3=NC2=O)ccc1OCCOc1ccccc1	1	0.4	41	62*	0.6
CCc1ccc(OCCNC(=O)c2cccs2)cc1	40	0.3	38	74*	0.6
O=C(Nc1ccccc1)ON=C1c2ccccc2-c2ccccc21	6	0.3	23	72*	0.8
Cn1c(Cn2cnc3ccccc32)nc2ccccc21	5	1	17	1	0.8
CCC(COC(=O)Nc1cccc(C)c1C)NC(=O)OCC(C)C (centres undefined)	5	0.5	96*	50	0
CCCCNC(=O)c1nn(-c2ccccc2OC)c(=O)c2ccccc12	35	0.9	5	7	1
CC1(C)CC(=O)C2=C(C1)N(c1ccc(F)cc1)C(=O)CC2c1ccsc1 (centres undefined)	6	1	63*	5	0.4
COc1cc(/C=C(/C#N)c2nc3ccccc3[nH]2)ccc1OC(=O)c1ccco1	21	0.4	24	61*	0.8
COc1cc(NC(=O)Cn2nnc(-c3ccccc3N)n2)cc(OC)c1	4	0.5	40	54*	0.6
O=c1[nH]c(CSc2nnc3ccccn23)nc2ccccc12	3	/	/	/	/
CCN1C(=O)c2cccc3c(S(=O)(=O)Nc4ccncc4)ccc1c23	11	0.3	6	66*	0.9
Cc1ccc(OCCN2C(=O)OC(C)(C)C2(C)O)cc1 (centres undefined)	8	0.9	37	10	0.6
CC(C)N1C(=O)CCC1C(=O)N1CCCc2ccccc21 (centres undefined)	12	0.8	1	16	1
CC1Oc2ccccc2N(CC(=O)Nc2ccc3c(c2)OCO3)C1=O (centres undefined)	9	1	27	0	0.7
SMILES	Measles CPE	CYP2C9 act	CYP2C19 inhib	CYP2C9 inhib	CYP2C19 activ
O=C(NCCCN1CCN(c2ccc(F)cc2)CC1)c1cccc(N2CCCC2=O)c1	6	0.7	80*	28	0.2
Nc1ccccc1Nc1cc(-c2cccc(Cl)c2)nn1-c1ccccc1	8	/	/	/	/
COC(=O)c1cc2sccc2n1Cc1ccc(C)cc1	19	0.8	6	18	0.9
CC(C)(C)n1nc2c(c1NC(=O)COc1ccc(Cl)cc1)CSC2	4	0.1	67*	86*	0.3
Cc1cc(C)nc(SCc2nnc(SCC(=O)Nc3ccc(Cl)c(C(F)(F)F)c3)o2)n1	27	0.8	47	24	0.5
CCOC(=O)C1=C(C)OC(N)=C(C#N)C1c1cc(C)sc1C (centres undefined)	5	0.6	92*	36	0.1
CCCCCCC(C)NC(=S)Nc1cc(S(=O)(=O)N(C)C)ccc1C (centres undefined)	10	/	/	/	/
CCOc1ccc2nc(SCC(=O)Nc3ccc4c(c3)OCCO4)[nH]c2c1	25	0.1	61*	91*	0.4
